In all, about 360,000 compounds went through this assay and about 7,300 (2%) were called active. Rule as the data show it: active = inhibition above about 50%; inactive = the rest. The sample as a whole holds a higher share of actives than the screen did.

What is called inhibition is the relative decrease from the control value, in per cent.

The experiment can be described thus: blockers of TWEAK-induced Fn14 reporter activity – luciferase reporter cells, uHTS, primary screen (AID 1159606). The note with it: TWEAK-stimulated Fn14 reporter cells, luciferase luminescence, 8 h; at 10 µM; hits give high values.
As to `Cc1nccn1-c1ccc(NC(=O)[C@H]2O[C@@H](n3ccc(=O)[nH]c3=O)[C@H](O)[C@@H]2O)cc1`, the inhibition is -4.03% (inactive).
With `O=C(CCNC(=O)Cn1ccc2ccccc2c1=O)NCCC1=CCCCC1`, the inhibition was -2.43% (inactive).
Consider `O=[N+]([O-])c1cc2ccccc2nc1-c1ccccc1`, for which the inhibition was -7.41% (inactive).
Next, `CN(C)N=Nc1ccc2nc[nH]c2c1`: -9.3% (inactive); `Cc1ccc(-n2ncc3c(N4CCN(c5ccc(F)cc5)CC4)ncnc32)c(C)c1`: 73% (active); `Cc1csc(NC(=O)CSc2ccc(-c3ccc(F)cc3)nn2)n1`: -0.16% (inactive).
In the case of `CCN(CC)CCn1c(=S)[nH]c2ncccc2c1=O`, the inhibition is 11.7% (inactive).
Next, `CNC(=O)C1CCN(S(=O)(=O)c2c(C)noc2/C=C/c2cccc(C)c2)CC1`: -21.5% (inactive).
Take `Cc1ccc(CCN2CC(C(=O)O)CC2=O)cc1` (stereo not drawn): the inhibition was -5.87% (inactive).
Next, `COc1ccc(C2(C)NC(=O)N(CC(=O)c3ccc4c(c3)OCO4)C2=O)cc1` (stereo not drawn): -0.46% (inactive).
With `Cc1ccc(-n2cc3ccc([N+](=O)[O-])cc3n2)cc1`, the inhibition is 39.8% (inactive).
The result for `C=CCc1cc(S(=O)(=O)c2ccc(O)c(CC=C)c2)ccc1O` reads 30.9% (inactive); that for `CS(=O)(=O)Nc1cccc(-c2cn3ccccc3n2)c1`, -6.02% (inactive).
For `Cc1ccc(-c2nc(C#N)c(NCCCn3ccnc3)o2)cc1`, the inhibition was -18.1% (inactive).
As for `O=C(NCc1cccnc1)c1cc(C2CCCN(C(=O)C3CCCCC3)C2)on1` (stereo not drawn), the inhibition was -5.87% (inactive).
Turning to `CCC1(CC)NC(=O)N(CC(=O)OCC(=O)c2cc(C)c(C)cc2C)C1=O`, the inhibition was -7.64% (inactive).
Take `Cc1cc(Cl)ccc1NNC(=O)c1snnc1C`: the inhibition is 78.6% (active).
For `COc1ccc(C2CC(c3cccc(OC)c3)=NN2c2ccc(S(N)(=O)=O)cc2)cc1` (stereo not drawn), the inhibition is -3.98% (inactive).
The result for `O=C(CN(C(=O)c1csnn1)c1cccc(F)c1)NCc1ccc(F)cc1` reads 0.95% (inactive); that for `COc1ccc(C2OC(CCc3ccccc3)Cc3[nH]c(=S)[nH]c(=O)c32)cc1` (stereo not drawn), -31.7% (inactive).
For `Cc1c(NC(=O)c2cc(-c3ccc(Br)cc3)on2)c(=O)n(-c2ccccc2)n1C`, the inhibition is 10.9% (inactive).
As for `COC(=O)C1(C)CC1(c1ccccc1)c1ccccc1` (stereo not drawn), the inhibition was 7.44% (inactive).
The result for `Nc1[nH]c(C(=O)c2ccccc2)c(-c2ccc(Br)cc2)c1C(=O)NC1CC1` reads -5.57% (inactive); that for `CCCCCCN1CCN(C2CN(Cc3cn(Cc4ccc(F)cc4)nn3)S(=O)(=O)C2)CC1` (stereo not drawn), 8.31% (inactive); that for `CC(=O)N1CCN(CC(C)(C)NS(=O)(=O)c2ccc(C)cc2)CC1`, 14% (inactive).
Next, `CC(C)(CCl)C(=O)Nc1ccc(Sc2ccc(F)cc2)cc1`: 60.9% (active); `CCNC(=S)NNC(=O)c1ccc2ncccc2c1`: 1.76% (inactive); `CCN1CCN(C(=O)C2(NC(=O)Nc3cccc(F)c3)CCCCC2)CC1`: 6.11% (inactive).
The result for `c1ccc(Cc2c(-c3ccco3)nc3c4ccccc4ccn23)cc1` reads 57.8% (active).
Take `CCCCNc1c(-c2cccc(Sc3ccc(OC)cc3)c2)nc2ccccn12`: the inhibition is 53.7% (active).
The result for `CCOC1CCCCC1NS(=O)(=O)c1ccc(Cl)cc1` (stereo not drawn) reads 23.1% (inactive).
The result for `CC(=O)c1ccc(N2CCN(C(=O)CCc3ccccc3)CC2)cc1` reads -0.25% (inactive).
For the molecule `Cc1cc(C)n2nc(C(=O)Nc3cccc(S(=O)(=O)N4CCOCC4)c3)nc2n1`, the inhibition is -5.76% (inactive).
Next, `CC1(C)OC(=O)C2=C(C[C@@H](C3CCCC3)O[C@@H]2c2ccc(Cl)cc2)O1`: 1.8% (inactive); `COc1ccc(C(=O)n2nc(C)c(Br)c2C)cc1OC`: -7.65% (inactive).
Turning to `C[C@@H]1CC2=C(C(=O)OC(C)(C)O2)[C@@H](C2CC2)O1`, the inhibition is 4.57% (inactive).
The result for `O=C(COC(=O)c1cc(=O)[nH]c2ccccc12)NCc1cccc(Cl)c1` reads -18.6% (inactive); that for `Cc1ccc(-c2csc(NC(=O)C3=COCCO3)n2)cc1C`, 1.4% (inactive); that for `COc1ccc(CCNC(=O)c2ccccc2-c2ccccc2C(=O)O)cc1OC`, 4.96% (inactive).
The result for `COc1ccc(-c2ccc3[nH]c4c(c3c2)CCN2C[C@H]3[C@H](C)ON(C)[C@H]3C[C@@H]42)cc1` reads 76.2% (active).
As to `O=C(COC(=O)C1CCCO1)Nc1nc(-c2ccc(F)cc2)cs1` (stereo not drawn), the inhibition was -21.9% (inactive).
As to `Clc1ccc(-n2nnnc2-c2cnc(-c3ccccn3)nc2-c2cccs2)cc1`, the inhibition was 10% (inactive).
The result for `O=C(NCc1ccccn1)[C@@H]1CCCN1C(=O)[C@@H]1CCCN1C(=O)c1ccccc1` reads 7.41% (inactive); that for `CNC[C@H]1OCc2cnnn2CCCC(=O)N([C@H](C)CO)C[C@@H]1C`, -13.2% (inactive).
The result for `Cc1ccc(C)c(S(=O)(=O)N(C)c2ccc(OC(=O)C3CCN(C(=O)c4ccc(F)cc4)CC3)cc2)c1` reads -10.5% (inactive); that for `O=C1N/C(=C/c2cccn2-c2ccccc2)C(=O)N1c1cccc(Cl)c1`, 62.3% (active); that for `N/C(=N\OC(=O)Cc1ccc([N+](=O)[O-])cc1)c1ccccn1`, 69.1% (active).
Next, `CCC(c1nnnn1-c1ccc2c(c1)OCCO2)N1CCN(c2ccc(C(F)(F)F)cn2)CC1` (stereo not drawn): 30.4% (inactive); `COc1ccc(/C(N)=N/OC(=O)Cc2ccccc2)cc1`: -44.1% (inactive).
Consider `CC(Oc1ccc(Cl)cc1)c1ccnn1S(C)(=O)=O` (stereo not drawn), for which the inhibition is 8.92% (inactive).
Consider `CCOC(=O)Cc1csc(NC(=O)CN(C)S(=O)(=O)c2ccc3c(c2)CCC(=O)N3)n1`, for which the inhibition is 1.66% (inactive).
Next, `O=C(NC(Nc1nc2ccc([N+](=O)[O-])cc2s1)(C(F)(F)F)C(F)(F)F)c1ccccc1`: 57.6% (active); `COc1ccc(CC(=O)NC2CCSc3ccccc32)cc1OC` (stereo not drawn): 2.41% (inactive); `COc1ccc(S(=O)(=O)N2CCCCC2)cc1C(=O)NC1CCS(=O)(=O)C1` (stereo not drawn): 4.36% (inactive).
For the molecule `Cc1ccc2c(Cl)c(C(=O)NCCCn3ccnc3)sc2c1`, the inhibition was -11.3% (inactive).
Next, `CCOC(=O)c1cc(NC(=O)SCC(=O)O)c(C)nc1C`: -2.03% (inactive); `CCCNCc1cc(OCC)c(OCC(=O)Nc2ccccc2)cc1Br`: 3.35% (inactive).
Next, `Cc1ccc(-c2cc(N)on2)cc1`: -5.28% (inactive); `Cc1ccc(-c2ccc(CN3C(C)C(=O)N(Cc4cn(CCC5OCCCO5)nn4)CCS3(=O)=O)cc2)cc1` (stereo not drawn): 5.69% (inactive).
Next, `COc1ccc(CC(=O)Nc2ccccc2NC(=O)c2ccco2)cc1OC`: -18.6% (inactive).
As for `O=C(Nc1cccc(Cl)c1)Nc1ccccc1NS(=O)(=O)c1cccs1`, the inhibition is 10.4% (inactive).
With `O=C(NCc1cccnc1)c1ccc2nc([C@@H]3O[C@H](CO)[C@H](O)[C@H](O)[C@H]3O)[nH]c2c1`, the inhibition is 13.3% (inactive).
The result for `COc1ccc(C2NC(=S)NC3=C2CCc2ccccc23)cc1OC` (stereo not drawn) reads 9.33% (inactive).
As for `O=C(Nc1ccc(OC(F)(F)F)cc1)c1ccc2c(c1)no[n+]2[O-]`, the inhibition was 60.4% (active).
For the molecule `COc1ccc2[nH]c3c(c2c1)CCN1C(=O)C(CC(=O)NCCCN(C)C)C[C@H](C(=O)N2CCOCC2)[C@@]31CCC1CCCC1` (stereo partly drawn), the inhibition is -4.84% (inactive).
Consider `Cn1c(=O)c2c(nc(SCCNS(=O)(=O)c3ccccc3)n2C)n(C)c1=O`, for which the inhibition was 3.41% (inactive).
As to `CCOC(=O)c1cc(-c2sc(NC(=O)c3ccccc3)nc2C)n(Cc2ccccc2)n1`, the inhibition was 54.7% (active).
For `CC(C)Oc1ccc(S(=O)(=O)N2CCOCC2)cc1NC(=O)C1CSC2(C)CCC(=O)N12` (stereo not drawn), the inhibition is -10.2% (inactive).
Next, `S=C(Nc1ccccc1)Nc1ccc2ccccc2c1`: 0.33% (inactive).
The result for `N/C(Cc1ccc([N+](=O)[O-])cc1)=N\OC(=O)COc1ccc2ccccc2c1` reads -1.78% (inactive); that for `CC1(C)OC(=O)C2=C(C[C@@H](C3CC3)O[C@H]2CCc2cccc(Cl)c2)O1`, -0.44% (inactive); that for `CCCCn1c(N)c(N(Cc2ccccc2OC)C(=O)COc2cc(C)ccc2Cl)c(=O)[nH]c1=O`, -6.52% (inactive).
`COC(=O)COc1ccc(S(=O)(=O)N2CCOCC2)cc1`: the inhibition is 12.7% (inactive).
The result for `CC(Nc1ccc([N+](=O)[O-])cc1[N+](=O)[O-])c1ccccc1` (stereo not drawn) reads -18.4% (inactive); that for `O=C(CCC(=O)N1CCN(S(=O)(=O)c2ccc(Cl)cc2)CC1)NCc1cccc(C(F)(F)F)c1`, 57.4% (active).
Turning to `COc1cccc(C(=O)OCC(=O)c2[nH]c(C)c(C(C)=O)c2C)c1`, the inhibition was -4.4% (inactive).
Consider `O=C(NCc1ccc(F)cc1)C1CCN(C(=O)Nc2ccc(F)cc2)CC1`, for which the inhibition is 31.5% (inactive).
On to `Nc1nnc(SCC(=O)Nc2ccc3nc(SCC(=O)Nc4ccccc4)sc3c2)s1`, for which the inhibition was 86.4% (active).
Next, `O=C(O)C(=Cc1ccc([N+](=O)[O-])cc1)CCc1ccccc1`: -10.9% (inactive).
The result for `C=CCNc1nnc(SCC(=O)N2CCCCC2)c2ccccc12` reads 16.3% (inactive).
Next, `COc1cccc(/C=N/Nc2cc(C)nc(-c3ccccc3O)n2)c1O`: 59% (active).
Turning to `COC(=O)c1ccccc1Oc1c(F)c(F)nc(N2CCOCC2)c1F`, the inhibition is -14.1% (inactive).
The result for `Cc1noc(/C=C/c2ccco2)c1S(=O)(=O)N1CCC(C(=O)Nc2ccc(Cl)cn2)CC1` reads 51% (active); that for `Cn1c(=O)c2cc(NC(=O)NCCc3cccs3)ccc2n1Cc1cccc(C(F)(F)F)c1`, 4.52% (inactive).
With `CCOC(=O)/C(=C\c1ccc([N+](=O)[O-])cc1)C(=O)c1cc(C(C)=O)c(Nc2ccccc2)s1`, the inhibition was 104% (active).
Next, `CSc1ccccc1C(=O)Nc1cccc(C(C)=O)c1`: 0.31% (inactive); `Cc1cc2oc(C(=O)Nc3c(C)n(C)n(-c4ccccc4)c3=O)c(C)c2cc1Cl`: 4.85% (inactive).
Consider `COc1ccc(NC(=O)C2Cc3c(-c4ccc(Cl)cc4)ccnc3O2)cc1` (stereo not drawn), for which the inhibition is 6.65% (inactive).

The values are drawn from PubChem BioAssay AID1159606 (Sanford-Burnham Center for Chemical Genomics, 2016).
